Screen size: about 5,500 compounds; about 2,000 (36%) were called active. Not shown: some 18% with an inconclusive outcome. Cut-off read from the data, not from the text of the source: active = normalized growth mostly below about 0.91 (no sharp cut-off); inconclusive = no clear call, values can overlap the other calls; inactive = mostly above about 0.92. The list shows a part of the results.
Test: chemical genetic growth profiling, strain panel (AID 1159580);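 note: tested at 20 µM; growth read once vehicle control cultures reached saturation at 30 °C; 1 = growth at the plate median or of vehicle wells; lower values mean less growth of the strain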
Conditions: S. cerevisiae deletion strains, growth OD
[1] = locus YDL101C, strain DUN1, hits give low values
[2] = locus YHR030C, strain SLT2, hits give low values

Measured: normalized growth

CCOC(=O)COc1ccc2c(c1)OC(C)(C)CC2=O
inactive: locus YAL013W, strain DEP1, hits give low values 0.998 | locus YBR229C, strain ROT2, hits give low values 0.994 | locus YCL061C, strain MRC1, hits give low values 0.964 | [1] 0.993 | locus YDL134C, strain PPH21, hits give low values 1.01 | locus YDR150W, strain NUM1, hits give low values 0.872 | locus YEL061C, strain CIN8, hits give low values 1.01 | locus YGR078C, strain PAC10, hits give low values 1 | locus YGR229C, strain SMI1, hits give low values 1.01 | [2] 0.947 | locus YHR087W, strain rtc3, hits give low values 0.976 | locus YJR043C, strain POL32, hits give low values 0.994 | locus YJR075W, strain HOC1, hits give low values 0.974 | locus YLR039C, strain RIC1, hits give low values 1.05 | locus YLR058C, strain SHM2 (second series), hits give low values 1 | locus YLR085C, strain ARP6, hits give low values 0.965 | locus YLR262C, strain YPT6, hits give low values 1.02 | locus YML094W, strain GIM5, hits give low values 1.02 | locus YMR219W, strain ESC1, hits give low values 0.988 | locus YMR263W, strain SAP30, hits give low values 1.01 | locus YMR307W, strain GAS1, hits give low values 0.986 | locus YNL128W, strain TEP1, hits give low values 1.01 | locus YNL153C, strain GIM3, hits give low values 0.966 | locus YNL298W, strain CLA4 (second series), hits give low values 1.01 | locus YNL322C, strain KRE1, hits give low values 1 | locus YNR030W, strain Alg12, hits give low values 1 | locus YPL055C, strain LGE1, hits give low values 0.849 | locus YPL241C, strain CIN2, hits give low values 0.953 | locus YPR135W, strain CTF4, hits give low values 1.03

Cc1oc2c(F)c(F)c(F)c(F)c2c1C(=O)ONC(N)c1ccc(OS(=O)(=O)N(C)C)cc1 (stereo not given)
inactive: locus YAR019C, strain CDC15, hits give low values 0.958 | locus YBL105C, strain PKC1, hits give low values 0.963 | locus YBR135W, strain CKS1, hits give low values 0.971 | locus YBR136W, strain MEC1, hits give low values 0.958 | locus YBR160W, strain CDC28, hits give low values 0.976 | locus YDL017W, strain CDC7, hits give low values 0.973 | locus YDL028C, strain MPS1, hits give low values 0.959 | [1] 0.985 | locus YDL108W, strain KIN28, hits give low values 0.978 | locus YDL132W, strain cdc53, hits give low values 0.982 | locus YDL214C, strain PRR2, hits give low values 0.969 | locus YDR052C, strain DBF4, hits give low values 0.971 | locus YDR054C, strain cdc34, hits give low values 0.976 | locus YDR226W, strain ADK1, hits give low values 0.969 | locus YDR477W, strain SNF1, hits give low values 0.946 | locus YER123W, strain YCK3, hits give low values 0.926 | locus YER133W, strain GLC7, hits give low values 0.958 | locus YFL009W, strain cdc4, hits give low values 0.962 | locus YFL029C, strain CAK1, hits give low values 0.958 | locus YFR003C, strain YPI1, hits give low values 0.968 | locus YFR019W, strain FAB1, hits give low values 0.937 | locus YFR028C, strain CDC14, hits give low values 0.963 | locus YGR040W, strain KSS1, hits give low values 0.949 | locus YGR052W, strain FMP48, hits give low values 1.03 | locus YGR092W, strain DBF2, hits give low values 0.989 | [2] 0.937 | locus YHR079C, strain IRE1, hits give low values 0.981 | locus YHR082C, strain KSP1, hits give low values 1.02 | locus YHR205W, strain SCH9, hits give low values 0.926 | locus YIL147C, strain SLN1, hits give low values 0.96 | locus YJL095W, strain BCK1, hits give low values 0.983 | locus YJL128C, strain PBS2, hits give low values 0.972 | locus YJL157C, strain FAR1, hits give low values 0.963 | locus YJR016C, strain ILV3, hits give low values 0.972 | locus YJR066W, strain TOR1 (second series), hits give low values 0.918 | locus YJR066W, strain TOR1, hits give low values 0.985 | locus YKL048C, strain ELM1, hits give low values 0.981 | locus YKL067W, strain YNK1, hits give low values 0.975 | locus YKL101W, strain HSL1, hits give low values 0.966 | locus YKL193C, strain SDS22, hits give low values 0.969 | locus YKL203C, strain TOR2, hits give low values 0.99 | locus YLR113W, strain HOG1, hits give low values 0.966 | locus YLR133W, strain CKI1, hits give low values 0.96 | locus YLR403W, strain SFP1, hits give low values 0.921 | locus YML070W, strain DAK1, hits give low values 0.955 | locus YMR001C, strain CDC5, hits give low values 0.963 | locus YMR205C, strain PFK2 (second series), hits give low values 0.975 | locus YMR277W, strain FCP1, hits give low values 0.964 | locus YNL006W, strain LST8, hits give low values 0.97 | locus YNL020C, strain ARK1, hits give low values 0.982 | locus YNL161W, strain CBK1, hits give low values 0.971 | locus YNL183C, strain NPR1, hits give low values 0.964 | locus YNL207W, strain RIO2, hits give low values 0.967 | locus YNL222W, strain SSU72, hits give low values 0.976 | locus YNL307C, strain MCK1 (second series), hits give low values 0.952 | locus YOL078W, strain AVO1, hits give low values 0.963 | locus YOL136C, strain PFK27, hits give low values 0.952 | locus YOR061W, strain CKA2, hits give low values 0.951 | locus YOR119C, strain RIO1, hits give low values 0.97 | locus YOR231W, strain MKK1, hits give low values 0.986 | locus YOR329C, strain SCD5, hits give low values 0.972 | locus YPL031C, strain PHO85, hits give low values 0.94 | locus YPL153C, strain RAD53, hits give low values 0.946 | locus YPL204W, strain HRR25, hits give low values 0.963 | locus YPL209C, strain IPL1, hits give low values 0.974 | locus YPL256C, strain CLN2, hits give low values 0.959 | locus YPR025C, strain CCL1, hits give low values 0.968 | locus YPR106W, strain ISR1, hits give low values 0.986 | locus YPR111W, strain DBF20, hits give low values 0.98 | strain NNK1, hits give low values 0.993 | strain TSCII, hits give low values 0.967

Source: PubChem BioAssay AID1159580 (chemical genetic matrix, 2015)
